Screening results (PubChem BioAssay)
LmPK inh – qHTS Assay for Inhibitors of Leishmania Mexicana Pyruvate Kinase (LmPK) | Q27686 | Potency, µM (series often up to 57.5 µM), usual class: inhibitors | 290,000 compounds, 0.37% hits | purified LmPK, Kinase-Glo ATP luminescence, 1 h
Target sequence (Q27686 whole entry, looked up): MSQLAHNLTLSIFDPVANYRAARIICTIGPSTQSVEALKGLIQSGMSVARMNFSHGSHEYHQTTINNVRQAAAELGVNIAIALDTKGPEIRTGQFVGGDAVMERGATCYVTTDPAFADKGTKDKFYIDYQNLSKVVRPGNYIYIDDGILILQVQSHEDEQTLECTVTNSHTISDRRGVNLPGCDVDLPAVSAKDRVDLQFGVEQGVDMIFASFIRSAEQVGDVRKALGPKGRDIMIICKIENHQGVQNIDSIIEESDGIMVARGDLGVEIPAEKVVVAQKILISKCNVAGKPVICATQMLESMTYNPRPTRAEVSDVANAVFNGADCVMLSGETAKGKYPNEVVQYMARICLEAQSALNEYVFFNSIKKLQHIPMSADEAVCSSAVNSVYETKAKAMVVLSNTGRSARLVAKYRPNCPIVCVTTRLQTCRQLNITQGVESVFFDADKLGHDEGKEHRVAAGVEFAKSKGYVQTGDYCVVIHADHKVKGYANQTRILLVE
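Purified LmPK (0.1 nM) with 0.5 mM PEP and 0.1 mM ADP in imidazole buffer pH 7.2 with MgCl2/KCl, 1 h at room temperature. ATP formed was read by luciferase luminescence and normalized to no-enzyme and uninhibited controls.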
SARS PLpro yeast – qHTS of Yeast-based Assay for SARS-CoV PLP; S. cerevisiae expressing SARS-CoV PLpro, growth rescue; Potency, µM (top dose mostly 32.9 µM), actives largely listed as activators; 330,000 compounds, 0.19% hits; AID 485353, 2010; calls by dose curve; further: nearly all actives have a fitted effect of over 55% in size
Giardia FBPA inh-1 – qHTS Assay for Inhibitors of Fructose-1,6-bisphosphate Aldolase from Giardia Lamblia; A8B2U2; purified Giardia FBPA; Potency, µM (titrated, usually from 59.6 µM), usual class: inhibitors; 290,000 compounds, 0.71% hits; further: nearly all actives have a fitted effect of over 55% in size
Target sequence (A8B2U2 whole entry, looked up): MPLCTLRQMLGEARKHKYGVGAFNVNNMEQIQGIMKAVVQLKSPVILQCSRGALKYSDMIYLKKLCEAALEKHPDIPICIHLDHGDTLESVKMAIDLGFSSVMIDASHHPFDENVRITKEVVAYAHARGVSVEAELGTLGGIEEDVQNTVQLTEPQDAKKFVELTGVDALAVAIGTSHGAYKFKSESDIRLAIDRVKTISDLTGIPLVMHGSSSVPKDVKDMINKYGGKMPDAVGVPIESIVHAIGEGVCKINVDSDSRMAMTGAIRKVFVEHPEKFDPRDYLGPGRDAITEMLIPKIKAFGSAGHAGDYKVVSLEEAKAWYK
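Giardia FBPA (40 nM reagent) was preincubated 10 min at RT with compound (up to 57.5 uM final), then substrate plus GAPDH/TPI/NAD/arsenate coupling system with diaphorase/resazurin was added; resorufin fluorescence (525/598 nm) was read after 20 min.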
Tb PYK inh – qHTS of Trypanosoma Brucei Inhibitors. pyruvate kinase (Trypanosoma brucei), Q57TT1. TbPYK enzyme, Kinase-Glo Plus ATP luminescence, 45 min. Potency, µM (titrated, usually from 76.8 µM), most hits filed as inhibitors. 410,000 compounds, 0.12% hits; further: nearly all actives have a fitted effect of over 50% in size
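Glycolytic pyruvate kinase of T. brucei was incubated with substrate, test compound and 130 uM ADP for 45 minutes at room temperature. Luminescent Kinase-Glo Plus signal was measured after 10 minutes.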
RE007 growth inh – qHTS Assay for Inhibitors of the HIV-1 protein Vpr; S. pombe RE007 Vpr strain, BacTiter-Glo ATP luminescence, 24 h; AID 651644, 2012; 360,000 compounds, 0.21% hits; Potency, µM (titrated, usually from 92.2 µM), actives largely listed as inhibitors; active means well fitted falling curve with a large enough effect; inconclusive means small, poorly fitted or top-dose-only effect; inactive means no such curve, though single readings can be large or run the other way; further: nearly all actives have a fitted effect of over 50% in size
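Fission yeast strain RE007, carrying one chromosomally integrated HIV-1 vpr copy, was seeded at OD 0.01 in PMG+AL medium with 23 nL pinned compound. After 24 h at 30 °C and 99% humidity, viability was read by BacTiter-Glo luminescence.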
Giardia growth – qHTS Assay for Inhibitors of Fructose-1,6-bisphosphate Aldolase from Giardia Lamblia: Giardia lamblia growth inhibition | Potency, µM (highest dose often 57.5 µM), hits mostly inhibitors | Giardia lamblia trophozoite growth inhibition | 1,500 compounds, 5% hits | shares compounds with Giardia FBPA inh-1;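 further: trophozoites exposed to compound for 48 h at 37 °C; nearly all actives have a fitted effect of over 70% in size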
Mammalian tox – qHTS Assay for Inhibitors of Fructose-1,6-bisphosphate Aldolase from Giardia Lamblia: Mammalian cellular toxicity; shares compounds with Giardia FBPA inh-1; mammalian cell viability counter-screen, qHTS; Potency, µM (highest dose often 57.5 µM), most hits filed as inhibitors; 1,500 compounds, 4% hits; AID 2786, 2010;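 further: Chinese hamster ovary cells used as mammalian cytotoxicity surrogate; viability measured as cellular ATP by luminescence; compound exposure lasted 48 h before reading; nearly all actives have a fitted effect of over 60% in size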
Giardia FBPA inh-2 – qHTS Assay for Inhibitors of Fructose-1,6-bisphosphate Aldolase from Giardia Lamblia: Primary screen confirmation; Potency, µM (doses to about 57.5 µM), hits mostly inhibitors; shares compounds with Giardia FBPA inh-1; purified Giardia aldolase enzyme activity, qHTS; 1,500 compounds, 5% hits; further: nearly all actives have a fitted effect of over 45% in size
Rabbit FBPA inh – qHTS Assay for Inhibitors of Fructose-1,6-bisphosphate Aldolase from Giardia Lamblia: Rabbit FBPA Selectivity | shares compounds with Giardia FBPA inh-1 | Rabbit muscle FBPA enzyme inhibition, selectivity counter-screen | Potency, µM (highest dose often 57.5 µM), usual class: inhibitors | 1,500 compounds, 4% hits; further: nearly all actives have a fitted effect of over 60% in size
GAPDH counter – qHTS Assay for Inhibitors of Fructose-1,6-bisphosphate Aldolase from Giardia Lamblia: Coupling assay counterscreen confirmation | shares compounds with Giardia FBPA inh-1 | GAPDH coupling enzyme counterscreen, biochemical, qHTS | Potency, µM (top dose mostly 57.5 µM), actives largely listed as inhibitors | 1,500 compounds, 6% hits | AID 2795, 2010; further: nearly all actives have a fitted effect of over 55% in size
A number is an active result; – = inactive; ? = inconclusive; · = not tested or not shown; ! = not confirmed by another sample; [ ] = another dose, or the depositor's remark. Most compounds without a hit are left out; they make up all but 1.1% or so of the library. Unless noted, the call rests on the fitted dose curve; in most records, active means well fitted curve in the direction sought with a large enough effect; inconclusive means small, poorly fitted or top-dose-only effect, or another doubt; inactive means no such curve, though single readings can be large; an effect the other way counts as inactive or inconclusive.

SMILES	LmPK inh	SARS PLpro yeast	Giardia FBPA inh-1	Tb PYK inh	RE007 growth inh	Giardia growth	Mammalian tox	Giardia FBPA inh-2	Rabbit FBPA inh	GAPDH counter
CCOc1ccccc1NC(=O)C(Cc1ccccc1)NS(=O)(=O)c1ccc2c(c1)oc(=O)n2C (stereo unspecified)	·	·	·	–	·	·	·	·	·	·
COc1ccc(OC)c(-c2csc(NC(=O)c3ccc(F)cc3)n2)c1	–	–	22.4µM	–	–	–[10.4 µM]	–	–	–	–
CC12C=C(/C=C/c3ccccc3)C(C)(C1)C(c1ccccc1)CC2=O (stereo unspecified)	·	·	–[12.9 µM]	·	·	·	·	·	·	·
CCc1ccc(S(=O)(=O)c2nnn3c2nc(NCc2cccc(OC)c2)c2cc(Cl)ccc23)cc1	·	·	·	–	·	·	·	·	·	·
CC(=O)NCCNc1ncnc2ccc(-c3ccccc3C(F)(F)F)cc12	·	·	–	·	·	·	·	·	·	·
Cc1ccc(C(=O)c2no[n+]([O-])c2C(=O)c2ccc(C)cc2)cc1	–	–	16µM	–	32µM	–	–	–	?	–
O=C(CSc1n[nH]c(-c2cccnc2)n1)Nc1ccccc1[N+](=O)[O-]	–	–	25µM	–	–	?	–	–	–	–
N#CCC(=O)Nn1c(=S)[nH]c2ccccc2c1=O	–	–	3.54µM	–	–	–	–	–	–	–
N#Cc1ccsc1NC(=O)c1ccccn1	–	–	19.9µM	–	–	10µM	–	–	–	–
CC(C)N(C)Cc1cn(C)nc1-c1ccc(Oc2ccccc2)cc1	–	–	–	–	–	·	·	·	·	·
Cc1cc(Nc2sc(C(=O)c3ccc(F)cc3)c(N)c2C(=O)Nc2ccc(F)cc2)ccc1Cl	·	·	·	–	·	·	·	·	·	·
COc1cc(NC(C)CCc2ccccc2)cc(OC)c1OC (stereo unspecified)	–	–	12.6µM	–	–	–[10.4 µM]	–	?	?	?
CC(C)CC(=O)N1CCN(Cc2ccc(C(F)(F)F)cc2)CC1	–	–	31.6µM	–	–	–	–	–	–	–
CCOc1ccc(CCNC(=O)CCc2cn(Cc3ccccc3F)c3ccccc23)cc1OCC	·	·	·	–	·	·	·	·	·	·
Clc1ccc(OCc2nc(-c3ccccn3)n[nH]2)cc1	–	–	–	–	?	·	·	·	·	·
CC(C)(C)NC(=S)/N=C(\N)N[N+](=O)[O-]	–	–	15.8µM	–	–	–	–	–	–	–
COc1ccccc1NC(=O)C1=C(C)Nc2nc(CCCO)nn2C1c1cccc(O)c1 (stereo unspecified)	·	·	·	–	·	·	·	·	·	·
CC1Cc2ccccc2N1C(=O)c1ccc(Br)o1 (stereo unspecified)	·	·	·	–	–	·	·	·	·	·
COc1ccccc1CNc1nccn(-c2ccccc2)c1=O	·	·	·	–	·	·	·	·	·	·
CC(C)CCNC(=O)c1ccc2c(c1)NC(=O)C(CS(=O)(=O)Cc1cccc(Br)c1)N2 (stereo unspecified)	·	·	·	–[15.4 µM]	·	·	·	·	·	·
C=CCNC(=S)N/N=C(\C)c1cccnc1	–	–	16µM	–	–	–	–	–	–	–
O=C(NC(=S)N1CCN(C/C=C/c2ccccc2)CC1)c1cccnc1	–	–	11.2µM	?	–	–	–	–	–	–
O=Cc1c(-c2ccccc2)nc2ccccn12	–	–	–	–	–	·	·	·	·	·
N#Cc1c(-c2ccc(F)cc2)cc(-c2ccccc2)nc1SCC(=O)NCC(=O)O	–	–	7.06µM	–	–	–	–	–	–	–
S=c1[nH]nc(-c2ccc(Br)cc2)n1-c1ccc(Br)cc1	?	–	–	?	–	·	·	·	·	·
SMILES	LmPK inh	SARS PLpro yeast	Giardia FBPA inh-1	Tb PYK inh	RE007 growth inh	Giardia growth	Mammalian tox	Giardia FBPA inh-2	Rabbit FBPA inh	GAPDH counter
O=C(CSc1cccc2cccnc12)Nc1cc(C(=O)O)cc(C(=O)O)c1	–	–	25µM	–	–	–	–	–	–	–
CCOC(=O)C(CCc1ccccc1)NC(C)C(=O)N1Cc2ccccc2CC1C(=O)O (stereo unspecified)	·	·	–	–	·	·	·	·	·	·
COC(=O)CCc1sc(Nc2ccc(OC)cc2)nc1-c1ccc(OC)cc1	·	·	·	–	·	·	·	·	·	·
COc1ccc(C(=O)Nc2ccncc2)cc1[N+](=O)[O-]	–	–	–	–	–	·	·	·	·	·
COc1ccc2nc(S(=O)Cc3ncc(C)c(OC)c3C)[nH]c2c1 (stereo unspecified)	–	–	15.8µM!	–	–	?	–	–	–	–
C/C=C/c1ccc(OCCCNC2CCCC2)c(OC)c1	–	–	–	–	–	·	·	·	·	·
Cc1cccnc1NC(=S)Nc1ccc(F)cc1F	–	–	19.9µM	–	–	?	–	–	–	–
CC(C)C(NC(=O)c1ccc2c(c1)OCO2)C(=O)N/N=C/c1cccs1 (stereo unspecified)	–	–	–	–	–	·	·	·	·	·
CCCCCC(=O)Nc1nc(C)c(-c2csc(Nc3cc(OC)ccc3OC)n2)s1	–	–	–	–	–	·	·	·	·	·
CCOC(=O)c1c(-c2ccc(Cl)cc2)csc1NC(=O)CNCc1ccco1	–	–	15.8µM	–	–	–	–	–	–	–
Cc1ccc(N=Nc2c(O)ccc3n[nH]nc23)cc1	?	–	16µM	–	?	?	–	?	–	–
C=CCn1c(O)c(/C=N/NC(=O)CCCC)c(=O)[nH]c1=S	–	–	7.1µM	–	–	–[10.4 µM]	–	–	–	–
O=S(=O)(c1ccccc1)c1ccc(NCc2ccco2)cc1	–	–	–	–	–	·	·	·	·	·
COc1ccc2nc(-c3ccc(N)cc3)[nH]c2c1	?	–	–	–	–	·	·	·	·	·
COC(=O)c1cc(C)nc2c1C(=O)C(=O)C=C2N1CCOCC1	–	–	0.251µM	–	–	25.1µM	20µM	1.26µM	1.41µM	1.41µM
O=c1oc2c(O)c(O)cc3c(=O)oc4c(O)c(O)cc1c4c23	–	1.4µM	2µM	–	–	–	–	?	?	?
